KB-V1 cytotox: KB-V1 MDR subline cytotoxicity; KB-V1 MDR cells viability, CellTiter-Glo, 72 h; Potency, µM (top dose mostly 46.1 µM), usual class: cytotoxic; 3.4% of 400,000 active; note: % is set by controls: 0 for no effect and ±100 for the full control effect; nearly all actives have a fitted effect of over 60% in size
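KB-V1, DMEM (no phenol red) + 10% FBS; cpd pin-transferred, titration series; 72 h, 37 degrees C; CellTiter-Glo, luminescence. Data normalized, curve-fit.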
SW480 rerep: inducers of DNA re-replication in SW480 colon cancer cells; Potency, µM (top dose mostly 46.1 µM), for the others: top-dose re-replication activation, actives largely listed as activators; SW480 DNA re-replication, Hoechst DNA content imaging, 48 h; 1.8% of 340,000 active; note: % of control where 0% means no effect; nearly all actives have a fitted effect of over 55% in size
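Readout is total intensity of Hoechst-stained nuclei, excited at 405 nm and collected at 500-530 nm. Compound treatment lasted 48 hr at 37 C in 5% CO2 before staining.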
HT1080 IDH1KD tx: kills HT-1080 cells with IDH1 knockdown. 2% of 360,000 active. HT-1080 IDH1 knockdown viability, ATP luminescence, 48 h. Potency, µM (doses to about 46.1 µM), without a hit: at the top dose activity, negative = toxicity, hits mostly cytotoxic;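 note: 0% = DMSO wells and -100% = cell-free medium wells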
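Using the IDH1-knockdown HT-1080 line run in the same batch and compound series as the NT line, viability after 48 h at 37 °C was determined by CellTiter-Glo luminescence and expressed as % activity.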
KB-3-1 cytotox: KB-3-1 parental cell cytotoxicity | AID 1347075 | 1.4% of 400,000 active | KB-3-1 viability, CellTiter-Glo ATP luminescence, 72 h | Potency, µM (top dose mostly 46.1 µM), hits mostly cytotoxic; note: % is set by controls: 0 for no effect and ±100 for the full control effect; nearly all actives have a fitted effect of over 60% in size
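Luminescent ATP read-out (CellTiter-Glo) measures survival of drug-naive KB-3-1 cells after 72 h compound exposure at 37 °C. Titration series was screened from lowest to highest concentration, with DMSO vehicle plates as background controls.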
MCF10A rereplic: induces DNA re-replication in MCF 10a normal breast cells | Potency, µM (series often up to 46.1 µM), inactives show at the highest dose activity, positive = re-replication, usual class: activators | MCF 10A DNA re-replication, Hoechst nuclear intensity, 48 h | 2.9% of 350,000 active; note: % of control where 0% means no effect; nearly all actives have a fitted effect of over 50% in size
HT1080NT lethal: kills 2HG-producing HT-1080-NT fibrosarcoma cells; HT-1080-NT fibrosarcoma viability, CellTiter-Glo ATP luminescence, 48 h; Potency, µM (top dose mostly 46.1 µM), inactives show at the top dose activity, negative = less viability, most hits filed as cytotoxic; 1.6% of 360,000 active; AID 686970;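 note: NT is the 2HG producing partner of a matched IDH1 knockdown line; 0% = DMSO-treated cells and -100% = media-only wells without cells; nearly all actives have a fitted effect of over 55% in size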
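Fibrosarcoma NT cells, 750 per well in 5% FBS RPMI, were exposed to compound for 48 hours. Viability: CellTiter-Glo luminescence.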
Numbers without * were called inactive; i = inactive; ? = inconclusive; / = no result given; [ ] = dose if it differs, or a comment. Only some compounds are listed: those with a hit (about 8% of all), similar ones and a draw of the others. Calls come from the whole dose curve; as a rule, active = well fitted curve in the direction sought with a large enough effect; inconclusive = small, poorly fitted or top-dose-only effect, or another doubt; inactive = no such curve, though single readings can be large; an effect the other way counts as inactive or inconclusive. Potency is the fitted concentration of half-maximal effect.

SMILES | KB-V1 cytotox | SW480 rerep | HT1080 IDH1KD tx | KB-3-1 cytotox | MCF10A rereplic | HT1080NT lethal
CC1CCN(C(=S)NCCc2ccccc2)CC1 | 23µM* | 4% | ? | i | -3% | ?
O=C(CC1C(=O)NCCN1Cc1c(F)cccc1Cl)NC1CCCCCC1 (stereo unspecified) | i | 0% | -6% | i | 7% | -1%
C[C@@H]1CN([C@H](C)CO)C(=O)CCCn2cc(nn2)CO[C@H]1CN(C)C(=O)Nc1ccc2c(c1)OCO2 | ? | / | 9% | i | / | 11%
C=CCN(CC=C)Cc1c(O)ccc2c(=O)c(-c3ccccc3)coc12 | i | ? | ? | i | 21µM* | ?
CCCn1c(O)c(N=N)c2ccccc21 | i | -7% | -9% | i | -1% | -4%
Cc1ccc(C(C)C)c(OCC(=O)Nc2ccc3c(c2)nc(CN2CCCC2)n3C)c1 | i | 10% | 23µM* | ? | ? | 16µM*
c1ccc(Nc2nc(-c3ccncc3)nc3ccccc23)cc1 | i | 3% | 13% | i | 17% | -5%
Cn1nnnc1Sc1ncnc2scc(-c3ccccc3C(F)(F)F)c12 | ? | ? | / | 16µM* | 79% | /
CSc1ccc(NC(=O)Nc2cccn(Cc3ccccc3)c2=O)cc1 | 3.7µM* | -1% | ? | 8.2µM* | 6% | ?
CCN(c1ccccc1)S(=O)(=O)c1ccc(Cl)c(NC(=O)COC(=O)C2CC2C)c1 (stereo unspecified) | i | 8% | -7% | i | -2% | -1%
N=C1S/C(=C\c2cccc3ccccc23)C(=O)N1c1ccc(F)cc1 | 7.3µM* | 18µM* | -28% | 7.3µM* | ? | ?
CCn1c(COC(=O)CNC(=O)c2ccccc2)nc2cc(S(=O)(=O)N(C)C)ccc21 | i | -6% | -1% | i | 7% | -21%
CCCOc1ccc(CC(=O)NCCc2ccccc2)cc1OC | i | ? | -2% | i | ? | -3%
CCOc1ccc2nc(NS(=O)(=O)c3ccc(NC(C)=O)cc3)sc2c1 | i | -1% | 15% | i | 14% | 2%
CC(=O)Cn1cnc2scc(-c3ccc(C)c(C)c3)c2c1=O | i | 9% | ? | i | 0% | 1%
Cc1nc(Cc2nnc(SCC(=O)N3CCN(c4ccc(O)cc4)CC3)o2)cs1 | i | 2.1µM* | 2% | i | 8% | 11%[9.24 µM]
COc1ccc(S(=O)(=O)c2cnc3ccc(OC)cc3c2N2CCC3(CC2)OCCO3)cc1 | ? | 18% | -28% | i | 5% | -23%
CC(=O)Nc1ccc(C(=O)OCC(=O)N(Cc2ccccc2)C(C)(C)C)cc1 | 15µM* | -13% | 4% | i | 4% | 0%
COc1cc(CCC(=O)Nc2cccc(S(=O)(=O)N(C)C)c2)cc(OC)c1OC | 21µM* | ? | 8% | i | -2% | 7%
CCOC(=O)C1=C(C)Nc2ncnn2C1/C=C/c1ccccc1 (stereo unspecified) | 10µM* | ? | ? | ? | 63% | ?
Cc1ccc(CN2CCC(c3nc4ccc(Cl)cc4[nH]3)CC2)cc1 | ? | 2% | -19%[9.24 µM] | i | 10% | ?
COc1cc(CN(C)Cc2cc(=O)n3ccsc3n2)ccc1OC(F)F | 13µM* | ? | 0% | i | -4% | -4%
CC(C)c1ccc(N=C2N=C(N)c3ccccc32)cc1 | ? | -64% | ? | ? | ? | 18µM*
O=C(CN1CCC(c2nc3ccccc3s2)CC1)NCc1cccs1 | i | 17% | ? | i | 5% | 10µM*
Cc1ccc(S(=O)(=O)Nc2ccc(SC(F)F)cc2)c(C)c1 | 16µM* | 1% | -11% | i | ? | -1%
SMILES | KB-V1 cytotox | SW480 rerep | HT1080 IDH1KD tx | KB-3-1 cytotox | MCF10A rereplic | HT1080NT lethal
COc1ccc(C2C(C(C)=O)=C(Nc3ccccc3)CC(C)(O)C2C(C)=O)cc1OC (stereo unspecified) | i | ? | 9% | i | 3% | 2%
CCOC(=O)C1=C(O)/C(=C/c2ccc(-c3ccccc3C(=O)O)o2)SC1=Nc1ccc(OC)cc1 | i | -2% | 2% | i | 4% | 0%
Cc1ccc(C)c(S(=O)(=O)N2CCN(C(=O)C3CCN(C(=O)c4ccc(F)cc4)CC3)CC2)c1 | 7.3µM* | -8% | -1% | i | 0% | 0%
O=C(Cn1cc(COc2ccc3ccccc3c2)nn1)NS(=O)(=O)c1cccc(OC(F)F)c1 | i | / | 11% | i | / | 1%
Cc1ccc(S(=O)(=O)N2CCOCC2)cc1NC(=O)COC(=O)c1ccc(Br)o1 | i | -5% | 1% | i | -7% | -6%
CCOc1ccc(CN(C(=O)c2oc3cc(C)ccc3c2C)C2CCS(=O)(=O)C2)cc1 (stereo unspecified) | ? | 21µM* | ? | ? | 15µM* | ?
Cc1ccc(/C=C\c2nccc3c2[nH]c2ccccc23)cc1 | i | 21µM* | ? | i | 9.2µM* | -28%
CC(=O)c1cccc(N=C2NC(=O)CS2)c1 | 6.5µM* | -5% | 9% | i | 1% | 8%
Cc1ccc(CN2CCN(C3CCN(S(=O)(=O)c4ccc(C)cc4)CC3)C(=O)C2=O)cc1 | i | / | / | i | / | /
N#C/C(=C\c1cccc([N+](=O)[O-])c1)c1ccccn1 | i | 22% | -23% | i | 8% | -6%
COc1ccc(C2CC2C(C)=O)cc1 (stereo unspecified) | i | -5% | 9% | i | -12% | 4%
Cc1cc(C)cc(NC(=O)N2CCCN(c3ncccc3[N+](=O)[O-])CC2)c1 | i | 2% | 11% | i | 2% | 0%
CCCCCCCCC/C(=N\O)c1ccccn1 | i | ? | ? | ? | 15µM* | -29%
CCOC(=O)c1cc2c(=O)n3ccccc3nc2n(Cc2ccco2)c1=NC(=O)c1cc(C)cc(C)c1 | i | / | / | i | / | /
O=C(CCCN1CCOCC1)c1ccc2c(c1)OCCO2 | i | 2% | 14% | i | ? | -14%
O=C(CN1CCOCC1)Nc1cccc(C(=O)Nc2cccc(C(F)(F)F)c2)c1 | i | -5% | -3% | i | 1% | -8%
Cc1noc(C)c1COC(=O)c1cc(C)n(-c2ccccc2)c1C | 7.3µM* | 9% | -18% | ? | 23% | 5%

Screening results (PubChem BioAssay)
